Here are results for 69 compounds from PubChem BioAssay AID2279 (Southern Research Specialized Biocontainment Screening …, 2010).

The nature of the experiment: HIV-1 Env-mediated cell fusion inhibitors, dose response, CCR5-tropic Env (AID 2279).

Entries with a potency or affinity are not part of this list. Calls of active or inactive are those of the source. No rule for the calls is given here.

For `CCOC(=O)c1sc2nc3c(SCCC(=O)O)cc(C(=O)c4cc(OC)ccc4O)cn3c(=O)c2c1C`, the compound was called inactive.
As for `C/C(=N\Nc1ccc(C(=O)O)cc1)c1ccc2c(c1)Nc1ccccc1S2`, the compound was classed as inactive.
`O=C1NN(c2ccccc2)C(=O)/C1=C\c1cccc(OC(=O)c2cccs2)c1`: the outcome was inactive.
For `COc1cc(/C=C2\C(=N)N3N=C(S(C)(=O)=O)SC3=NC2=O)ccc1OC(=O)c1cccs1` the value was “inactive”; for `COc1cc(/C=C2/C(=O)NN(c3ccc(Cl)cc3)C2=O)ccc1OC(=O)c1ccco1`, “inactive”; for `O=C(COc1ccc2ccccc2c1)Nc1cccc(C(=O)Nc2ccccc2C(=O)O)c1`, “inactive”.
With `COc1cccc(OCCOc2ccc(/C=C3\C(=N)N4N=C(S(C)(=O)=O)SC4=NC3=O)cc2OC)c1` the entry was “inactive”; with `CCCCCC(=O)Cc1cc(O)cc2c1C(=O)Oc1cc(O)c(C(=O)O)c(CCCCC)c1O2`, “inactive”; with `O=C(COc1cccc2ccccc12)Nc1ccc(Cl)cc1C(=O)O`, “inactive”.
With `O=C(O)c1ccc(NS(=O)(=O)c2ccc3c(c2)C2C=CCC2C(c2ccccc2F)N3)cc1` (centres undefined) the entry was “inactive”.
As for `O=C(O)c1ccc(/C=N/NC(=O)c2ccc(CN3c4cccc5cccc(c45)S3(=O)=O)cc2)cc1`, the compound was classed as inactive.
For `Cc1ccc2nc(N3C(=O)C(O)=C(C(=O)c4ccco4)C3c3cccc(O)c3)sc2c1` (centres undefined), the call was inactive.
With `COc1cc(NS(=O)(=O)c2ccc(Nc3nc(-c4ccccc4)cs3)cc2)nc(OC)n1` the entry was “inactive”; with `CCOc1ccc2nc(NC(=O)CSc3nc(-c4ccccc4)c(C#N)c(=O)[nH]3)sc2c1`, “inactive”.
With `COc1cc(/C=N/NC(=O)C(Cc2c[nH]c3ccccc23)NC(=O)OCc2ccccc2)cc([N+](=O)[O-])c1O` (centres undefined) the entry was “inactive”; with `COc1ccc(-c2nn(-c3ccccc3)cc2/C=C\C(=O)Nc2ccc(C(=O)O)cc2)cc1`, “inactive”.
With `CCCOc1ccc(C(=O)NNC(=S)NC(=O)c2cc(-c3ccccc3)nc3ccccc23)cc1` the entry was “inactive”; with `O=C(O)c1cccc2c(-c3ccccc3)c(-c3ccccc3)[nH]c12`, “inactive”; with `COc1cccc(-c2nc(SCC(=O)Nc3nc(-c4ccccc4)c(C)s3)[nH]c(=O)c2C#N)c1`, “inactive”.
As for `CC1=C(C(=O)Nc2ccccc2)C(c2ccc(Cl)cc2)n2c(s/c(=C/c3cccc(OCC(=O)O)c3)c2=O)=N1` (centres undefined), the outcome was inactive.
For `CC(C)c1ccc(OCC(=O)Nc2cccc(C(=O)Nc3ccccc3C(=O)O)c2)cc1` the value was “inactive”.
As for `O=C(NN1C(=O)/C(=C/c2ccc(O)cc2)SC1=S)c1ccccc1O`, the outcome was inactive.
With `O=C(O)CCN1C(=O)/C(=C\c2cccc(OCC(=O)Nc3ccc(Cl)cc3)c2)SC1=S` the entry was “inactive”; with `COc1cc(Cl)cc(C(c2c(C(=O)O)[nH]c3ccccc23)c2c(C(=O)O)[nH]c3ccccc23)c1O`, “inactive”; with `O=C1N/C(=N\S(=O)(=O)c2ccccc2)S/C1=C\c1cc([N+](=O)[O-])ccc1O`, “inactive”.
Take `O=C(O)c1cc(NC(=O)c2ccc(Br)cc2)cc(NC(=O)c2ccc(Br)cc2)c1`: the call was inactive.
With `CCc1ccc(S(=O)(=O)/N=C2\C=C(NS(=O)(=O)c3ccccc3)C(=O)c3ccccc32)cc1`, the result was inactive.
With `Cc1noc(NS(=O)(=O)c2ccc(NC(=O)Nc3ccc(Cl)c(Cl)c3)cc2)c1C` the entry was “inactive”; with `COC(=O)c1sc(-c2ccc(C(C)(C)C)cc2)cc1NC(=O)CSCC(=O)O`, “inactive”.
For `COc1ccc(-c2cc(-c3ccc(Cl)cc3)c(C#N)c(SCC(=O)O)n2)cc1` the value was “inactive”; for `CCOc1ccc(C2C(C(=O)Nc3ccccc3)=C(C)N=c3s/c(=C/c4cccc(OCC(=O)O)c4)c(=O)n32)cc1` (centres undefined), “inactive”; for `O=C(O)c1ccc(Nc2nc(-c3cc4ccccc4oc3=O)cs2)cc1O`, “inactive”.
With `CCCCCc1c2c(cc(O)c1C(=O)O)OC(=O)c1c(cc(OC)cc1C(=O)CCCC)O2` the entry was “inactive”.
In the case of `Cc1ccccc1N/N=C/c1sc(=O)n(Cc2cccc(C(=O)O)c2)c1Cl`, the call was inactive.
With `CC(C)(C)OC(=O)N1CCC(c2cc(=O)n3[nH]cc(C(=O)Nc4ccc(F)c(Cl)c4)c3n2)CC1` the entry was “inactive”.
With `O=C(O)CN1C(=O)/C(=C\c2cccc(OCc3ccc(Cl)cc3)c2)SC1=S` the entry was “inactive”; with `O=C(O)c1cc(NN=C2c3ccccc3-c3ccccc32)ccc1Cl`, “inactive”.
For `O=C(CCN1C(=O)/C(=C/c2ccccc2Cl)SC1=S)Nc1ccccc1C(=O)O` the value was “inactive”; for `O=C(Nc1ccc(Br)cc1C(=O)O)c1ccc2c(c1)C(=O)N(Cc1ccccc1)C2=O`, “inactive”; for `CCOc1ccc(NC(=NCc2ccc3c(c2)OCO3)SC2CC(=O)N(c3ccc(C(=O)O)cc3)C2=O)cc1` (centres undefined), “inactive”.
`Cc1c(CCC(=O)O)c(=O)oc2c(C)c3occ(-c4ccc(Cl)cc4)c3cc12`: the outcome was inactive.
Take `C=CCOC(=O)C1=C(C)N=c2s/c(=C3\C(=O)N(CC(=O)O)c4ccccc43)c(=O)n2C1c1ccc(OC)cc1` (centres undefined): the compound was classed as inactive.
For `CC(C)S(=O)(=O)C1=NSC2=NC(=O)/C(=C\c3ccc(-c4ccccc4)o3)C(=N)N21` the value was “inactive”.
With `CS(=O)(=O)C1=NSC2=NC(=O)/C(=C\c3cccn3-c3ccc(Cl)cc3)C(=N)N21` the entry was “inactive”; with `Cc1c(CC(=O)O)c(=O)oc2c(C)c3occ(-c4ccc(Br)cc4)c3cc12`, “inactive”.
For `O=C(O)/C=C/C(=O)Nc1ccc(C2(c3ccc(NC(=O)/C=C/C(=O)O)cc3)c3ccccc3-c3ccccc32)cc1` the value was “inactive”; for `O=c1[nH]c(=S)[nH]c2c1C(c1ccc(Br)cc1)c1c([nH]c(=S)[nH]c1=O)O2`, “inactive”.
For `COc1ccc(OC)c(/C=C2\SC(=S)N(NS(=O)(=O)c3ccc(C)cc3)C2=O)c1`, the compound was called inactive.
As for `O=C(O)COc1ccc(Br)cc1C(c1c(C(=O)O)[nH]c2ccccc12)c1c(C(=O)O)[nH]c2ccccc12`, the result was inactive.
With `O=C(O)CN1C(=O)/C(=C\c2cc(Br)ccc2OCc2ccc([N+](=O)[O-])cc2)SC1=S` the entry was “inactive”.
For `CCCOc1ccc(C(=O)NNC(=S)NC(=O)c2cc(-c3ccc(Cl)cc3)nc3ccccc23)cc1` the value was “inactive”.
With `CCOc1cc(/C=C2\C(=N)N3N=C(S(C)(=O)=O)SC3=NC2=O)ccc1OCCOc1cccc(OC)c1`, the call was inactive.
Take `NS(=O)(=O)c1cc(C(=O)NC2CCSc3ccccc32)ccc1Cl` (centres undefined): the result was inactive.
With `O=C(CN1C(=O)S/C(=C\C=C\c2ccccc2)C1=O)Nc1ccccc1C(=O)O`, the outcome was inactive.
With `CCOc1cc(/C=C2\C(=O)N(c3cccc(C(=O)O)c3)N=C2C(F)(F)F)ccc1OCC(=O)Nc1ccccc1OC` the entry was “inactive”; with `CCOc1cc(/C=N/NC(=O)c2ccc(-c3csc(Nc4ccc(C)cc4)n3)cc2)ccc1OCC(=O)O`, “inactive”.
For `COc1cc(/C=C2\C(=N)N3N=C(S(C)(=O)=O)SC3=NC2=O)cc(OC)c1OCCOc1cccc(C)c1` the value was “inactive”; for `O=C(O)c1cc(-c2ccc(/C=C3\NC(=O)N(c4ccc(Cl)cc4)C3=O)o2)ccc1Cl`, “inactive”.
With `O=C(O)CN1C(=O)/C(=C\c2cc(Br)ccc2OCc2ccc(Cl)cc2Cl)SC1=S` the entry was “inactive”.
For the compound `N#Cc1c(-c2ccccc2)nc(SCc2cccc(C(F)(F)F)c2)[nH]c1=O`, the compound was classed as inactive.
On to `COc1cc(OC)c2c(O)c3c(c(-c4c5c(c(O)c6c(OC)cc(OC)cc46)CO[C@@H](C)[C@H]5O)c2c1)[C@H](O)[C@H](C)OC3`, for which the compound was classed as inactive.
For `COC(=O)c1sc(-c2ccc(C(C)(C)C)cc2)cc1NC(=O)COCC(=O)O` the value was “inactive”; for `COc1cc(/C=C2\C(=N)N3N=C(S(C)(=O)=O)SC3=NC2=O)cc(OC)c1OCCOc1ccc(C)cc1`, “inactive”.
With `O=C(O)c1ccc(N/N=C/c2ccc(-c3cccc(Cl)c3)o2)cc1` the entry was “inactive”; with `CCS(=O)(=O)C1=NN2C(=N)/C(=C\c3ccc(OS(=O)(=O)c4ccccc4)c(OC)c3)C(=O)N=C2S1`, “inactive”.
For `COc1ccc(-c2csc(NC(=O)CSc3nc(C)nc4sc(C(=O)O)c(C)c34)n2)cc1` the value was “inactive”; for `O=C(CCCN1C(=O)/C(=C/c2cccs2)SC1=S)Nc1ccc(O)c(C(=O)O)c1`, “inactive”; for `CCS(=O)(=O)C1=NSC2=NC(=O)/C(=C\c3ccc(OS(=O)(=O)c4ccccc4)c(OC)c3)C(=N)N21`, “inactive”.
For the compound `COc1cc(C(c2c(C(=O)O)[nH]c3ccccc23)c2c(C(=O)O)[nH]c3ccccc23)ccc1OCc1ccccc1`, the compound was classed as inactive.
